D1 potentiator – human D1 dopamine receptor positive modulation; AID 504651; potentiation, % at 10 µM; hit rate 0.036% among 360,000; HEK293 TREx D1 cells, calcium flux, dopamine EC20 potentiation; in the data active = potentiation above about 30%; note: 0% is about no effect
Target sequence (P21728 whole entry, looked up): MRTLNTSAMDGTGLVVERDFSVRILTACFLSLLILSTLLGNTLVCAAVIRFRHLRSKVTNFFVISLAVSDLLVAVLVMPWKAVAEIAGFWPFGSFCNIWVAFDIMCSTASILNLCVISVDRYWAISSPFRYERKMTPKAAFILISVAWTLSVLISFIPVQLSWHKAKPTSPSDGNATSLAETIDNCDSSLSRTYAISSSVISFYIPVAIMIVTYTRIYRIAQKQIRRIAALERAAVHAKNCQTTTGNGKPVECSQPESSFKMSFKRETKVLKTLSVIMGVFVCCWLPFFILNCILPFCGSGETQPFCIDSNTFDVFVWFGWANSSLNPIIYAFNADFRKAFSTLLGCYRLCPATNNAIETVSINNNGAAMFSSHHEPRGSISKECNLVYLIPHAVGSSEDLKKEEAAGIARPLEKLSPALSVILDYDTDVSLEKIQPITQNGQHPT
TRHR ag – TRH receptor (human) agonism. activation, % at 2 µM. TRHR cells, calcium flux fluo-8, FDSS agonist mode. P34981. hit rate 0.18% among 360,000. AID 493084; note: 0% is about no effect
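Fluo-8-loaded TRHR cells; 10 s baseline, compound added, kinetic Ca2+ fluorescence read 1/s, agonist mode.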
TRHR enhancer – TRH receptor (human) allosteric enhancement; AID 493056; P34981; TRHR cells, fluo-8 calcium fluorescence, EC20 TRH enhancement; enhancement, % at 2 µM; hit rate 0.66% among 360,000; in the data active = enhancement above about 30%; note: 0% is about no effect
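Enhancer read-out: after compound pinning and an initial kinetic agonist-mode read, an EC20 of TRH (10 nM final) was injected and fluo-8 calcium signal (Ex 480/Em 530) followed at 1 s/cycle for 100 cycles in TRHR-expressing cells.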
D1 antagonist – antagonists of human D1 dopamine receptor. P21728. HEK293 TREx D1 cells, calcium flux, dopamine EC80; active compounds read low. activity change, negative = inhibition, % at 10 µM. hit rate 3.2% among 360,000. AID 504652; in the data active = activity change below about -30%; note: % is set by controls: 0 for no effect and ±100 for the full control effect
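Cells carrying a force-coupled, tetracycline-inducible human D1 receptor report calcium flux. Each well gets a 10 s baseline, compound with 180 s monitoring, then an EC80 dopamine stimulus with a second 180 s kinetic read.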
D1 agonist – human D1 receptor agonism; hit rate 1% among 360,000; HEK293 T-REx D1 cells, calcium flux, agonist mode; AID 504660; P21728; activation, % at 2 µM; note: 0% is about no effect
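Inducible HEK293 T-REx D1 cells, force-coupled to calcium signalling, were plated at 4000 cells/well with tetracycline and held overnight at 30 C. After no-wash calcium dye loading, compound-evoked calcium rise over 180 s flagged agonists.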
Active calls of the source: *. Shown are actives, neighbours in structure and some others; about 4.6% of the full set was active somewhere. Cut-off read from the data, not from the text of the source, unless noted: active = activation above about 30%; inactive = the rest.

For CCCc1cc(Nc2ccccc2C)n2ncnc2n1 the results were D1 potentiator -8.9, TRHR ag 0.4, TRHR enhancer 35.4*, D1 antagonist -5.9 and D1 agonist 1.5.
Screening Cn1nnnc1SCCNCc1ccc(OCc2ccccc2Cl)cc1 returned D1 potentiator -0.9, TRHR ag -1.8, TRHR enhancer 4.6, D1 antagonist -5.3 and D1 agonist 97.7*.
For COc1ccc(C2CC(c3ccccc3)=NN2C(=O)COC(=O)C2CC2)cc1 (stereo not drawn) the results were D1 potentiator -1.4, TRHR ag 0.8, TRHR enhancer 1.8, D1 antagonist -6.0 and D1 agonist 11.6.
`COc1ccc(OC)c(NC(=O)C(OC(=O)CNC(=O)c2ccccc2)c2ccccc2)c1` (stereo not drawn) gave D1 potentiator 0.3, TRHR ag -1.2, TRHR enhancer 4.2, D1 antagonist 0.6 and D1 agonist 2.2.
COc1ccc(/C=c2\s/c(=C/C(=O)c3ccc(C)cc3)[nH]c2=O)c(OC)c1 was read as D1 potentiator -6.0, TRHR ag 54.4*, TRHR enhancer 1.0, D1 antagonist -3.2 and D1 agonist 136.0*.
For S=C(NC1CCCC1)N1CCN(c2ccc(Cl)cc2)CC1 the results were D1 potentiator -4.9, TRHR ag 0.1, TRHR enhancer -0.1, D1 antagonist -46.2* and D1 agonist 4.6.
`COc1cc(OC)cc(C(=O)NC(=S)NNC(=O)[C@H]2C[C@@H]2c2ccccc2)c1` gave D1 potentiator -3.5, TRHR ag 7.1, TRHR enhancer -1.5, D1 antagonist -8.7 and D1 agonist 87.6*.
Cc1ccc(NC(=O)c2nnn(CC(=O)Nc3ccc(C)c(Cl)c3)c2N)c(C)c1 was read as D1 potentiator -4.2, TRHR ag 0.7, TRHR enhancer 5.8, D1 antagonist -21.8 and D1 agonist 4.6.
`CCOc1ccc(N(C(=O)c2ccc(Cl)cc2)S(=O)(=O)c2ccc3c(c2)n(C)c(=O)n3C)cc1` gave D1 potentiator 0.1, TRHR ag 0.3, TRHR enhancer 4.1, D1 antagonist 10.7 and D1 agonist 0.5.
`Cc1ccc(O)c(-c2cc(C(F)(F)C(F)F)[nH]n2)c1` gave D1 potentiator 14.4, TRHR ag -1.1, TRHR enhancer -0.5, D1 antagonist -9.9 and D1 agonist 164.1*.
For NC(=S)N/N=C/c1coc2c(ccc3ccccc32)c1=O the results were D1 potentiator -4.0, TRHR ag -0.6, TRHR enhancer 2.5, D1 antagonist -3.3 and D1 agonist 0.4.
Screening COc1ccc(OC)c(NC(=O)Cc2c(C(=O)O)[nH]c3ccc(Cl)cc23)c1 returned D1 potentiator -3.8, TRHR ag -0.7, TRHR enhancer 1.9, D1 antagonist -12.8 and D1 agonist 1.6.
`Cc1cccc(C(=O)Nc2cc3c(cc2N2CCCCC2)n(C)c(=O)n3C)c1` gave D1 potentiator -1.1, TRHR ag -1.0, TRHR enhancer -9.4, D1 antagonist -3.5 and D1 agonist 0.0.
`COc1ccc(N2CCN(c3ncnc4c3nc3n4CCCCC3)CC2)cc1` gave D1 potentiator -4.5, TRHR ag -0.5, TRHR enhancer 0.5, D1 antagonist -35.1* and D1 agonist 9.3.
`CCOC(=O)c1c(C)[nH]c(C2=NNC(=Nc3ccc(OCC)cc3)SC2)c1C` gave D1 potentiator -15.7, TRHR ag -1.0, TRHR enhancer 4.0, D1 antagonist -71.7* and D1 agonist -2.4.
`Cc1ccc(Cl)cc1N(C)C(=O)c1sc2nc3n(c(=O)c2c1C)CCCC3` gave D1 potentiator -5.2, TRHR ag -0.3, TRHR enhancer 1.0, D1 antagonist -3.6 and D1 agonist 0.1.
`O=C(O)c1ccc(NC(=S)N2CCCCC2)cc1` gave D1 potentiator -8.1, TRHR ag 1.0, TRHR enhancer 0.0, D1 antagonist -73.0* and D1 agonist 0.5.
`O=C(Nc1ccc(Cc2ccncc2)cc1)c1ccc(S(=O)(=O)N2CCCC2)cc1` gave D1 potentiator -6.6, TRHR ag 1.4, TRHR enhancer -1.6, D1 antagonist -38.6* and D1 agonist 22.9.
Screening CCc1ccc(OCC(=O)Nc2ccc3c(c2)c2ccccc2n3CC)c(Br)c1 returned D1 potentiator -3.0, TRHR ag -0.1, TRHR enhancer 34.0*, D1 antagonist -1.7 and D1 agonist -0.1.
For Nc1c(S(=O)(=O)c2ccccc2)c2nc3ccccc3nc2n1CCN1CCOCC1 the results were D1 potentiator -7.0, TRHR ag 0.8, TRHR enhancer 2.6, D1 antagonist 8.8 and D1 agonist 3.3.
Screening C=CCc1cc(C=O)cc(OC)c1OCc1ccc(Cl)cc1 returned D1 potentiator -11.1, TRHR ag 0.3, TRHR enhancer -8.4, D1 antagonist -0.9 and D1 agonist 6.2.
`Cc1ccc(OCC(=O)Nc2c(C(=O)c3ccc(Cl)cc3)oc3ccccc23)cc1C` gave D1 potentiator -3.2, TRHR ag -0.2, TRHR enhancer -1.5, D1 antagonist -3.8 and D1 agonist -0.6.
Screening CC(C)NC(=S)N1CCC(Cc2ccccc2)CC1 returned D1 potentiator -4.8, TRHR ag -0.4, TRHR enhancer 6.9, D1 antagonist -2.4 and D1 agonist -0.7.
Screening O=C(N/N=C/c1ccc(-c2ccc([N+](=O)[O-])cc2)o1)c1cccnc1 returned D1 potentiator -4.2, TRHR ag 0.5, TRHR enhancer 3.8, D1 antagonist -42.4* and D1 agonist 3.8.
For COc1ccc(-c2[nH]c(-c3ccccc3)nc2SCC(=O)Nc2ccc3c(c2)OCO3)cc1 the results were D1 potentiator -1.4, TRHR ag -0.8, TRHR enhancer -5.6, D1 antagonist -12.5 and D1 agonist 0.2.
O=C1CN(C(=O)COC(=O)CCSc2ccccc2Cl)c2ccccc2N1 was read as D1 potentiator -1.1, TRHR ag -1.5, TRHR enhancer 33.2*, D1 antagonist 11.9 and D1 agonist 8.5.
Screening Cc1cccc(CN(C(=S)Nc2c(C)cccc2C)c2cccnc2)c1 returned D1 potentiator -5.7, TRHR ag -0.6, TRHR enhancer -5.3, D1 antagonist -32.7* and D1 agonist 6.9.
`Cc1ccc(S(=O)(=O)c2cn(C)c3cc(N4CCCC(C)C4)c(F)cc3c2=O)c(C)c1` (stereo not drawn) gave D1 potentiator 0.9, TRHR ag 0.0, TRHR enhancer 14.4, D1 antagonist 4.3 and D1 agonist 3.3.
Cc1ccc(-c2cn3nc(N4CCCC(C(=O)NCc5ccc(F)cc5)C4)sc3n2)cc1 (stereo not drawn) was read as D1 potentiator -3.5, TRHR ag 0.4, TRHR enhancer 3.1, D1 antagonist -2.0 and D1 agonist 0.3.
O=C(CSc1nc2c([nH]c3ccccc32)c(=O)n1-c1ccc(F)cc1)N1CCc2ccccc21 was read as D1 potentiator -4.0, TRHR ag -0.3, TRHR enhancer 8.9, D1 antagonist -45.1* and D1 agonist 1.5.
For COc1cc(OC)cc(-n2c(=O)[nH]c3cc(C(=O)NCCc4ccc(C)cc4)ccc3c2=O)c1 the results were D1 potentiator 1.5, TRHR ag 0.4, TRHR enhancer 3.0, D1 antagonist 4.7 and D1 agonist 5.0.
